# Experimental data reported in the supplement of paper PMC7411054.
# Counter-ions that a name gives are not always drawn.
# Key:
# Settings in all cases: treatment time: 24 h
# [1] = test system: A549-ACTB-RAB5A; assay: lowest phenotypically active concentration; higher = less potent
# In short: (§1)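 Phenotypic activity depended on meeting both a deviation and a reproducibility criterion. The fifteen gene-edited A549, HepG2 and WPMY1 reporter lines were treated at 0.3, 1, 3 or 9 µM for 24 h, four wells each, then imaged live with features normalised to solvent control wells. Deviation required ≥3 of 4 wells past the 95th percentile of control Euclidean distances, and reproducibility a median replicate Pearson correlation above the 95th percentile of non-replicates.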
# [2] = test system: A549-GM130-SQSTM1; assay: as above
# In short: as §1
# [3] = test system: A549-TUBA1B-RELA; assay: as above
# In short: as §1
# [4] = test system: HepG2-ACTB-RAB5A; assay: as above
# In short: as §1
# [5] = test system: WPMY1-CANX-COX4; assay: as above
# In short: as §1
# [6] = test system: A549-ACTB-RAB5A; assay: phenotypically active (imaging signature differs from DMSO and reproducible) at any of 0.3-9 uM (binary (1 = active, 0 = inactive)); higher = active
# In short: as §1
# [7] = test system: A549-CANX-COX4; assay: as above
# In short: as §1
# [8] = test system: A549-GM130-SQSTM1; assay: as above
# In short: as §1
# [9] = test system: A549-TP53BP1-CLTA; assay: as above
# In short: as §1
# [10] = test system: A549-TUBA1B-RELA; assay: as above
# In short: as §1
# [11] = test system: HepG2-ACTB-RAB5A; assay: as above
# In short: as §1
# [12] = test system: HepG2-CANX-COX4; assay: as above
# In short: as §1
# [13] = test system: HepG2-GM130-SQSTM1; assay: as above
# In short: as §1
# [14] = test system: HepG2-TP53BP1-CLTA; assay: as above
# In short: as §1
# [15] = test system: HepG2-TUBA1B-RELA; assay: as above
# In short: as §1
# [16] = test system: WPMY1-ACTB-RAB5A; assay: as above
# In short: as §1
# [17] = test system: WPMY1-CANX-COX4; assay: as above
# In short: as §1
# [18] = test system: WPMY1-GM130-SQSTM1; assay: as above
# In short: as §1
# [19] = test system: WPMY1-TP53BP1-CLTA; assay: as above
# In short: as §1
# [20] = test system: WPMY1-TUBA1B-RELA; assay: as above
# In short: as §1
Structure (SMILES),lowest phenotypically active concentration [1] [µM],lowest phenotypically active concentration [2] [µM],lowest phenotypically active concentration [3] [µM],lowest phenotypically active concentration [4] [µM],lowest phenotypically active concentration [5] [µM],phenotypically active [6],phenotypically active [7],phenotypically active [8],phenotypically active [9],phenotypically active [10],phenotypically active [11],phenotypically active [12],phenotypically active [13],phenotypically active [14],phenotypically active [15],phenotypically active [16],phenotypically active [17],phenotypically active [18],phenotypically active [19],phenotypically active [20]
COc1cc(N2CCC(N)CC2)ccc1Nc1ncc(Cl)c(-c2c[nH]c3ccccc23)n1,3,≤ 0.3,1,3,1,1 (active),0 (inactive),1 (active),1 (active),1 (active),1 (active),1 (active),1 (active),1 (active),1 (active),1 (active),1 (active),1 (active),1 (active),1 (active)
C[C@H]1Oc2cc(cnc2N)-c2c(nn(C)c2C#N)CN(C)C(=O)c2ccc(F)cc21,3,1,1,3,–,1 (active),0 (inactive),1 (active),1 (active),1 (active),1 (active),1 (active),1 (active),1 (active),1 (active),0 (inactive),0 (inactive),0 (inactive),1 (active),0 (inactive)
CC(C)OC(=O)c1cc2c(OCC(O)CNC(C)(C)C)cccc2[nH]1 (stereo not drawn),3,9,3,9,9,1 (active),0 (inactive),1 (active),1 (active),1 (active),1 (active),0 (inactive),0 (inactive),1 (active),1 (active),1 (active),1 (active),1 (active),1 (active),1 (active)
COc1ccccc1OCCNCC(O)COc1cccc2[nH]c3ccccc3c12 (stereo not drawn) [Carvedilol],9,9,9,9,9,1 (active),0 (inactive),1 (active),1 (active),1 (active),1 (active),1 (active),1 (active),1 (active),1 (active),1 (active),1 (active),1 (active),1 (active),1 (active)
CC#CC(=O)N1CCC[C@H]1c1nc(-c2ccc(C(=O)Nc3ccccn3)cc2)c2c(N)nccn12 [acalabrutinib],9,9,–,–,–,1 (active),0 (inactive),1 (active),0 (inactive),0 (inactive),0 (inactive),0 (inactive),0 (inactive),0 (inactive),0 (inactive),0 (inactive),0 (inactive),0 (inactive),0 (inactive),0 (inactive)
CN1[C@@H]2CC[C@H]1C[C@@H](OC(c1ccccc1)c1ccccc1)C2 [benztropine],9,9,9,9,9,1 (active),0 (inactive),1 (active),1 (active),1 (active),1 (active),1 (active),0 (inactive),1 (active),1 (active),0 (inactive),1 (active),1 (active),0 (inactive),1 (active)
CC/C(=C(\CC)c1ccc(O)c(CN(CC)CC)c1)c1ccc(O)c(CN(CC)CC)c1,≤ 0.3,≤ 0.3,≤ 0.3,1,1,1 (active),0 (inactive),1 (active),1 (active),1 (active),1 (active),0 (inactive),1 (active),1 (active),1 (active),1 (active),1 (active),1 (active),1 (active),1 (active)
CC(C)COCC(CN(Cc1ccccc1)c1ccccc1)N1CCCC1 (stereo not drawn) [bepridil],9,9,9,9,9,1 (active),0 (inactive),1 (active),1 (active),1 (active),1 (active),1 (active),1 (active),1 (active),1 (active),0 (inactive),1 (active),1 (active),1 (active),0 (inactive)
COc1c(C=O)c(O)cc2c1C(=O)c1ccccc1C2=O [Damnacanthal],9,3,–,9,9,1 (active),0 (inactive),1 (active),1 (active),0 (inactive),1 (active),0 (inactive),1 (active),1 (active),0 (inactive),1 (active),1 (active),1 (active),1 (active),1 (active)
NS(=O)(=O)c1nn2cc(-c3ccccc3)nc2s1,9,9,–,9,–,1 (active),0 (inactive),1 (active),1 (active),0 (inactive),1 (active),1 (active),1 (active),0 (inactive),1 (active),1 (active),0 (inactive),1 (active),1 (active),1 (active)
COc1ccc(CCNCc2ccc(OCc3ccc(Cl)nc3)c(OC)c2)cc1OC [SBE 13 hydrochloride],3,9,3,9,9,1 (active),0 (inactive),1 (active),1 (active),1 (active),1 (active),0 (inactive),0 (inactive),1 (active),1 (active),1 (active),1 (active),1 (active),1 (active),1 (active)
